Results published in PubChem BioAssay (NCATS).
Results filed as inconclusive are left out. Entries that show only a call come without a potency. Calls of active or inactive are those of the source. Calls come from the whole dose curve; as a rule, active = well fitted inhibition curve with a large enough effect; inconclusive = small, poorly fitted or top-dose-only effect; inactive = flat fitted curve, though single readings scatter.

molecular target: Luciferin 4-monooxygenase (Photinus pyralis) (UniProt P08659); assay: Biochemical firefly luciferase enzyme assay for NPC (AID 624030);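 note: purified P. pyralis luciferase at 10 nM with luciferin and ATP substrate; nearly all actives have a fitted effect of over 70% in size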; conditions: purified P. pyralis luciferase, luminescence, 5 min; series mostly up to 58.6 µM
Procedure, shortened: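 Purified P. pyralis luciferase at 10 nM in 50 mM Tris Acetate (final), luminescence read within 5 minutes of enzyme addition to compounds. Activity normalised to PTC124 versus DMSO; concentration-response curves classed by r2, magnitude and activity.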

Luciferin 4-monooxygenase (Photinus pyralis), sequence (P08659 whole entry, looked up): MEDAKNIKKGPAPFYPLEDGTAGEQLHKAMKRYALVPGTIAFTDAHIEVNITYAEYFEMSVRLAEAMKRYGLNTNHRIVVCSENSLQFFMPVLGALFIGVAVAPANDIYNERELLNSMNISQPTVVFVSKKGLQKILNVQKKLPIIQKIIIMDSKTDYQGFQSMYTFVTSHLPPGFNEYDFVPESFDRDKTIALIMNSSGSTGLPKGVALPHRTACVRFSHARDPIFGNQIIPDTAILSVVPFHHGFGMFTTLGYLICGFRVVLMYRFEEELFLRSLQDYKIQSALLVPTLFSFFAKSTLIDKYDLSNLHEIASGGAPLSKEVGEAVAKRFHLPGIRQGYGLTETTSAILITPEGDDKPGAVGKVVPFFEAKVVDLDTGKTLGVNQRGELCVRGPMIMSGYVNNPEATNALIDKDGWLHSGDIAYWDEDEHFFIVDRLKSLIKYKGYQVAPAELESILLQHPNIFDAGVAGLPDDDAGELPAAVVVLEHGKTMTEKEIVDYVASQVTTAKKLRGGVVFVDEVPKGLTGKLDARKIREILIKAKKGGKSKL

Compound	Potency
CNCCCN1c2ccccc2CCc2ccccc21	inactive
CCNC(=O)N1CCN(CCCC(c2ccc(F)cc2)c2ccc(F)cc2)CC1	inactive
CN/C(=C\[N+](=O)[O-])NCCSCc1ccc(CN(C)C)o1	inactive
CC(C)COCC(CN(Cc1ccccc1)c1ccccc1)N1CCCC1 (stereo not given)	inactive
CCCCNc1c(C(=O)OCC)c(C)nc2c1cnn2CC	inactive
CN(C)CCCN1c2ccccc2Sc2ccc(C(F)(F)F)cc21	inactive
CC[N+](C)(C)c1cccc(O)c1	inactive
COc1cc(C(=O)OCCCN2CCCN(CCCOC(=O)c3cc(OC)c(OC)c(OC)c3)CC2)cc(OC)c1OC	inactive
COC(=O)C1=C(C)NC(C)=C(C(=O)OCCN(C)Cc2ccccc2)C1c1cccc([N+](=O)[O-])c1 (stereo not given)	inactive
c1cnc(N2CCN(Cc3ccc4c(c3)OCO4)CC2)nc1	inactive
CC(C)[N+](C)(CCOC(=O)C1c2ccccc2Oc2ccccc21)C(C)C	inactive
Cc1nc2c([nH]1)c(=O)n(C)c(=O)n2Cc1ccco1	inactive
CC1=C(C)C(=O)C(CCCCC#CCCCC#CCO)=C(C)C1=O	inactive
CN(C)CC/C=C1\c2ccccc2COc2ccccc21	inactive
CN(C)CCN(Cc1cccs1)c1ccccn1	inactive
Nc1c2c(nc3ccccc13)CCCC2O (stereo not given)	inactive
NCCCNCCSP(=O)(O)O	inactive
CCN(CC)CCNC(=O)c1cc(S(C)(=O)=O)ccc1OC	inactive
CN1CCN(C2=Nc3ccccc3Oc3ccc(Cl)cc32)CC1	inactive
CSc1ccc(C(=O)c2[nH]c(=O)[nH]c2C)cc1	inactive
